{
  "source": "PubChem BioAssay AID492973",
  "about": "(The Scripps Research Institute Molecular Screening Center, 2010)",
  "note": "Active and inactive are the calls of the source.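 The calls were made as follows: active = inhibition above 50% of the enzyme in parasite cell lysate; inactive = the rest.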",
  "data": [
    {"assay": "PfM17LAP inhibitors in parasite extract, late-stage follow-up, cell lysate, fluorescence, Plasmodium falciparum lysate, powder samples (AID 492973)", "conditions": "P. falciparum cell lysate, H-Leu-NHMec fluorescence; at 5 µM; active compounds read high", "values": [
      {"compound": "COc1ccc(NC(=O)CSc2nc(O)cc(=O)n2C)cc1", "inhibition": "29% (inactive)"},
      {"compound": "CCOC(=O)c1c(-c2cccc(C)c2)csc1NC(=O)[C@H]1CC=CC[C@H]1C(=O)O", "inhibition": "26% (inactive)"},
      {"compound": "COc1cc(NC(=O)CSc2nc3c(C)ccc(C)c3cc2C)c(C(=O)O)cc1OC", "inhibition": "74% (active)"},
      {"compound": "O=C(Nc1cc(Cl)ccc1Cl)[C@H]1CC=CC[C@H]1C(=O)O", "inhibition": "9% (inactive)"},
      {"compound": "COC(=O)c1c(-c2ccco2)csc1NC(=O)[C@H]1CC=CC[C@H]1C(=O)O", "inhibition": "51% (active)"},
      {"compound": "COc1ccc(-c2cc(=O)[nH][nH]2)cc1OC", "inhibition": "8% (inactive)"},
      {"compound": "COC(=O)c1c(-c2ccc(C)cc2)csc1NC(=O)[C@H]1CC=CC[C@H]1C(=O)O", "inhibition": "58% (active)"},
      {"compound": "O=C(Nc1ccc(Cl)cc1)Nc1cccc(C(=O)O)c1", "inhibition": "65% (active)"},
      {"compound": "COC(=O)c1c(NC(=O)[C@H]2CCCC[C@H]2C(=O)O)sc2c1CCCCC2", "inhibition": "65% (active)"}
    ]}
  ]
}
